In all, about 5,500 compounds went through this assay and about 2,000 (36%) were called active. About 18% were inconclusive and are not listed. This is one part of the list. A number with no mark means an inactive call. Cut-off read from the data, not from the text of the source: active = normalized growth mostly below about 0.91 (no sharp cut-off); inconclusive = no clear call, values can overlap the other calls; inactive = mostly above about 0.92.
Test: chemical genetic growth profiling, strain panel (AID 1159580);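 note: tested at 20 µM; growth read once vehicle control cultures reached saturation at 30 °C; 1 = growth at the plate median or of vehicle wells; lower values mean less growth of the strain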
Settings: S. cerevisiae deletion strains, growth OD

SMILES: O=c1[nH]c2ccccc2c2ccccc12
- normalized growth (locus YAL040C, strain CLN3, active compounds read low): 1.04
- normalized growth (locus YCL061C, strain MRC1 (second series), active compounds read low): 1
- normalized growth (locus YDR150W, strain NUM1, active compounds read low): 0.983
- normalized growth (locus YDR363W, strain ESC2, active compounds read low): 1.01
- normalized growth (locus YER002W, strain NOP16, active compounds read low): 0.987
- normalized growth (locus YMR307W, strain GAS1, active compounds read low): 0.979
- normalized growth (locus YNL153C, strain GIM3, active compounds read low): 0.779 (active)
- normalized growth (locus YNL175C, strain NOP13, active compounds read low): 0.975
- normalized growth (locus YNL197C, strain WHI3, active compounds read low): 0.967
- normalized growth (locus YNL224C, strain SQS1, active compounds read low): 1.01
- normalized growth (locus YNL322C, strain KRE1, active compounds read low): 0.983
- normalized growth (locus YOR083W, strain WHI5 (second series), active compounds read low): 0.945

From PubChem BioAssay AID1159580 (chemical genetic matrix, 2015)
